Assay [1] addresses human Protein Tyrosine Phosphatase Non-receptor Type 1 (PTPN1), PTPN1 (gene 5770) (UniProt P18031). Nature of the assay: NVS_ENZ_hPTPN1: NovaScreen (NVS) Enzymatic Assay for human Protein Tyrosine Phosphatase Non-receptor Type 1 (PTPN1) (AID 2283201). The method in brief:
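Chemicals were first tested in duplicate at 25 uM, and those passing threshold went on to singleton concentration series topping at 50 uM. Recombinant enzyme, specific substrate, product separated by mobility shift, fluorescence read at 1.33 h; activity loss relative to DMSO.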

Assay [2] concerns the target Tyrosine-protein phosphatase non-receptor type 11 (Homo sapiens) (UniProt Q06124). Nature of the assay: NVS_ENZ_hPTPN11: NovaScreen (NVS) Enzymatic Assay for human Protein Tyrosine Phosphatase Non-receptor Type 11 (PTPN11) (AID 2283202). The essentials:
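Compounds first tested in duplicate at 25 uM; those reaching ~30% inhibition rerun in singleton concentration-response, top 50 uM. Phosphatase activity measured after 0.5 h by fluorescence with mobility-shift separation, relative to DMSO.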

Assay [3] deals with human Protein Tyrosine Phosphatase Non-receptor Type 2 (PTPN2), PTPN2 (gene 5771) (UniProt P17706). Nature of the assay: NVS_ENZ_hPTPN2: NovaScreen (NVS) Enzymatic Assay for human Protein Tyrosine Phosphatase Non-receptor Type 2 (PTPN2) (AID 2283207). The procedure: NVS_ENZ_hPTPN2 is a biochemical, single-readout assay that uses extracted gene-proteins in a cell-free assay. Measurements were taken 1 hour after chemical dosing in a 384-well plate.NVS_ENZ_hPTPN2 is one of one assay component(s) measured or calculated from the NVS_ENZ_hPTPN2 assay. It is designed to make measurements of enzyme activity, a form of enzyme reporter, as detected with fluorescence intensity signals by Fluorescence and electrophoretic mobility shift technology.Data from the assay component NVS_ENZ_hPTPN2 was analyzed into 1 assay endpoint. This assay endpoint, NVS_ENZ_hPTPN2, was analyzed in the positive analysis fitting direction relative to DMSO as the negative control and baseline of activity. Using a type of enzyme reporter, loss-of-signal activity can be used to understand changes in the enzymatic activity as they relate to the gene PTPN2. Furthermore, this assay endpoint can be referred to as a primary readout, because this assay has produced multiple assay endpoints where this one serves a enzymatic activity function. To generalize the intended target to other relatable targets, this assay endpoint is annotated to the phosphatase intended target family, where the subfamily is non-receptor tyrosine phosphatase.
Chain of human Protein Tyrosine Phosphatase Non-receptor Type 2 (PTPN2), PTPN2 (gene 5771) (P17706 whole entry, looked up): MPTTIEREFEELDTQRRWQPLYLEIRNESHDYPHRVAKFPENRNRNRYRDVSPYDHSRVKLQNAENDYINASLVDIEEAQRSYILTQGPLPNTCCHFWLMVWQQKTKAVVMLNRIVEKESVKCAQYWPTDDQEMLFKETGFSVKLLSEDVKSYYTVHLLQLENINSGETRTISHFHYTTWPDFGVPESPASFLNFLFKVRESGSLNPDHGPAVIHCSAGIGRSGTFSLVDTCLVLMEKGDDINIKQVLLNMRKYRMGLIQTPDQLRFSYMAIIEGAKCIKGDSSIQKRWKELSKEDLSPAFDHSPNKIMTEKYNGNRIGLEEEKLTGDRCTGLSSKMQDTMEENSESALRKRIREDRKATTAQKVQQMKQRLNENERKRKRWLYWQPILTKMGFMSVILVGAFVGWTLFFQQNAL
Binding assays used specific radioligands (tritiated, iodinated) with non-radioactive competitive displacement ligands in agonist or antagonist protocols (as indicated) and various reference compounds and inhibitors to titrate specific binding to receptors and transporters. Most enzyme assays (CYPs, kinases, phosphatases, proteases, HDACs) used recombinant protein and specific substrates (fluorescence mostly, some colorimetric and radioactive) and inhibitors, followed by a biochemical separation of substrate and product. All assays for the biochemical HTS were initially run in duplicate at a single concentration (10 uM for CYP450 assays and 25 uM for all others). […] Each assay was run with positive and negative controls, and concurrent controls on every plate. The follow-up (secondary) screen tested active chemical-pairs in concentration series, as well as a few additional assays not tested in the primary screen, some selected negative inactives, and several cases re-run in the concentration series for confirmatory purposes.

The target of assay [4] is PPP2CA (gene 5515) (UniProt P67775). Nature of the assay: NVS_ENZ_hPPP2CA: NovaScreen (NVS) Enzymatic Assay for human Protein Phosphatase 2 Aatalytic subunit Alpha (PPP2CA) (AID 2283199). The essentials: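 Cell-free phosphatase activity: fluorescent substrate turnover by recombinant human enzyme, resolved by mobility shift at 1.33 h. Compounds passing the 25 uM duplicate primary screen were rerun in singleton series with a 50 uM top concentration.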
Chain of PPP2CA (gene 5515) (P67775 whole entry, looked up): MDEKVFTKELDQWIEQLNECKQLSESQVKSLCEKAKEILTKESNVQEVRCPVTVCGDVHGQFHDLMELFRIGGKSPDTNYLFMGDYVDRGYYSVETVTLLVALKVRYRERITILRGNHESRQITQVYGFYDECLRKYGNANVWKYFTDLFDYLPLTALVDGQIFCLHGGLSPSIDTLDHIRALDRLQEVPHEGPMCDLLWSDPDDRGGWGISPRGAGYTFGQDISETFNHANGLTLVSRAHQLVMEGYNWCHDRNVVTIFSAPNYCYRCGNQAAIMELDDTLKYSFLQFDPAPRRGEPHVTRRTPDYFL

The target of assay [5] is Tyrosine-protein phosphatase non-receptor type 14 (Homo sapiens) (UniProt Q15678). Briefly: NVS_ENZ_hPTPN14: NovaScreen (NVS) Enzymatic Assay for human Protein Tyrosine Phosphatase Non-receptor Type 14 (PTPN14) (AID 2283206). The essentials:
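Fluorescent substrate turnover by recombinant human PTPN14 was measured 0.5 h after compound addition, with substrate and product separated by mobility shift. Single-point screening at 25 uM, then concentration-response up to 50 uM for chemicals meeting threshold (e.g., 30% inhibition).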

In assay [6] the target is human Phosphatase and Tensin Homolog (PTEN), PTEN (gene 5728) (UniProt P60484). Briefly: NVS_ENZ_hPTEN: NovaScreen (NVS) Enzymatic Assay for human Phosphatase and Tensin Homolog (PTEN) (AID 2283203). The essentials: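 Loss of fluorescent product signal after mobility-shift separation reports PTEN activity, recombinant human enzyme, 1 h after compound addition. Single 25 uM duplicate screen, then concentration-response on actives; DMSO baseline.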
Chain of human Phosphatase and Tensin Homolog (PTEN), PTEN (gene 5728) (P60484 whole entry, looked up): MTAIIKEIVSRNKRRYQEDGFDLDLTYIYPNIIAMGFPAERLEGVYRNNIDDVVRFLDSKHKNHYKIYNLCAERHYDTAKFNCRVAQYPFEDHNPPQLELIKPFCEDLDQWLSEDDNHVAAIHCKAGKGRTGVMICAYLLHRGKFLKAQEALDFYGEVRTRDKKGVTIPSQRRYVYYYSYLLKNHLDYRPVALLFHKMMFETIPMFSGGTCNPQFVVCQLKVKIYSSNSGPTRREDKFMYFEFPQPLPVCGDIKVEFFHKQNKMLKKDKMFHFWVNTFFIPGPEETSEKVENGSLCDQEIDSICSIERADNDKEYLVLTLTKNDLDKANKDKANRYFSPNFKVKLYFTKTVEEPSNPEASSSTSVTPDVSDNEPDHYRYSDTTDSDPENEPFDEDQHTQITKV

In assay [7] the target is Serine/threonine-protein phosphatase PP1-alpha catalytic subunit (Homo sapiens) (UniProt P62136). Briefly: NVS_ENZ_hPPP1CA: NovaScreen (NVS) Enzymatic Assay for human Protein Phosphatase 1 Aatalytic subunit Alpha (PPP1CA) (AID 2283200). The essentials: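 Chemicals were first screened in duplicate at 25 uM, and those passing threshold (e.g. 30% inhibition) were run as concentration series to 50 uM. Cell-free recombinant protein, 1.33 h read, fluorescent substrate/product mobility-shift detection, normalised to DMSO.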
Chain of Serine/threonine-protein phosphatase PP1-alpha catalytic subunit (Homo sapiens) (P62136 whole entry, looked up): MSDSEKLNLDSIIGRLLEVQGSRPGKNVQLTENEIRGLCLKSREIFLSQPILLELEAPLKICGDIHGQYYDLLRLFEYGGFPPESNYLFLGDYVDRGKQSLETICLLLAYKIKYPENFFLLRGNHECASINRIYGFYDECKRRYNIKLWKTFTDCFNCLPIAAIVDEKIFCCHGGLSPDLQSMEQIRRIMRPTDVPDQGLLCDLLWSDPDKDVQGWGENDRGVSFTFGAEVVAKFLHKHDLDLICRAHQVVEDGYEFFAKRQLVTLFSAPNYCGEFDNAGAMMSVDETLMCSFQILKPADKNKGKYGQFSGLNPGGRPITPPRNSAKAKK

In assay [8] the target is Tyrosine-protein phosphatase non-receptor type 13 (Homo sapiens) (UniProt Q12923). Briefly: NVS_ENZ_hPTPN13: NovaScreen (NVS) Enzymatic Assay for human Protein Tyrosine Phosphatase Non-receptor Type 13 (PTPN13) (AID 2283205). Here is the method:
NVS_ENZ_hPTPN13 is a biochemical, single-readout assay that uses extracted gene-proteins in a cell-free assay. Measurements were taken 0.5 hour after chemical dosing in a 384-well plate.NVS_ENZ_hPTPN13 is one of one assay component(s) measured or calculated from the NVS_ENZ_hPTPN13 assay. It is designed to make measurements of enzyme activity, a form of enzyme reporter, as detected with fluorescence intensity signals by Fluorescence and electrophoretic mobility shift technology.Data from the assay component NVS_ENZ_hPTPN13 was analyzed into 1 assay endpoint. This assay endpoint, NVS_ENZ_hPTPN13, was analyzed in the positive analysis fitting direction relative to DMSO as the negative control and baseline of activity. Using a type of enzyme reporter, loss-of-signal activity can be used to understand changes in the enzymatic activity as they relate to the gene PTPN13. Furthermore, this assay endpoint can be referred to as a primary readout, because this assay has produced multiple assay endpoints where this one serves a enzymatic activity function. To generalize the intended target to other relatable targets, this assay endpoint is annotated to the phosphatase intended target family, where the subfamily is non-receptor tyrosine phosphatase. […]

The target in assay [9] is human Phosphoinositide 3-kinase alpha (PI3Ka), PIK3CA (gene 5290) (UniProt P42336). Nature of the assay: NVS_ENZ_hPI3Ka: NovaScreen (NVS) Enzymatic Assay for human Phosphoinositide 3-kinase alpha (PI3Ka) (AID 2283196). The essentials: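 Fluorescence/mobility-shift readout of substrate conversion by recombinant enzyme, 1 h post-dosing. Primary screen in duplicate at 25 uM; actives (e.g. ≥30% inhibition) retested in singleton concentration-response, top concentration 50 uM.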
Chain of human Phosphoinositide 3-kinase alpha (PI3Ka), PIK3CA (gene 5290) (P42336 whole entry, looked up): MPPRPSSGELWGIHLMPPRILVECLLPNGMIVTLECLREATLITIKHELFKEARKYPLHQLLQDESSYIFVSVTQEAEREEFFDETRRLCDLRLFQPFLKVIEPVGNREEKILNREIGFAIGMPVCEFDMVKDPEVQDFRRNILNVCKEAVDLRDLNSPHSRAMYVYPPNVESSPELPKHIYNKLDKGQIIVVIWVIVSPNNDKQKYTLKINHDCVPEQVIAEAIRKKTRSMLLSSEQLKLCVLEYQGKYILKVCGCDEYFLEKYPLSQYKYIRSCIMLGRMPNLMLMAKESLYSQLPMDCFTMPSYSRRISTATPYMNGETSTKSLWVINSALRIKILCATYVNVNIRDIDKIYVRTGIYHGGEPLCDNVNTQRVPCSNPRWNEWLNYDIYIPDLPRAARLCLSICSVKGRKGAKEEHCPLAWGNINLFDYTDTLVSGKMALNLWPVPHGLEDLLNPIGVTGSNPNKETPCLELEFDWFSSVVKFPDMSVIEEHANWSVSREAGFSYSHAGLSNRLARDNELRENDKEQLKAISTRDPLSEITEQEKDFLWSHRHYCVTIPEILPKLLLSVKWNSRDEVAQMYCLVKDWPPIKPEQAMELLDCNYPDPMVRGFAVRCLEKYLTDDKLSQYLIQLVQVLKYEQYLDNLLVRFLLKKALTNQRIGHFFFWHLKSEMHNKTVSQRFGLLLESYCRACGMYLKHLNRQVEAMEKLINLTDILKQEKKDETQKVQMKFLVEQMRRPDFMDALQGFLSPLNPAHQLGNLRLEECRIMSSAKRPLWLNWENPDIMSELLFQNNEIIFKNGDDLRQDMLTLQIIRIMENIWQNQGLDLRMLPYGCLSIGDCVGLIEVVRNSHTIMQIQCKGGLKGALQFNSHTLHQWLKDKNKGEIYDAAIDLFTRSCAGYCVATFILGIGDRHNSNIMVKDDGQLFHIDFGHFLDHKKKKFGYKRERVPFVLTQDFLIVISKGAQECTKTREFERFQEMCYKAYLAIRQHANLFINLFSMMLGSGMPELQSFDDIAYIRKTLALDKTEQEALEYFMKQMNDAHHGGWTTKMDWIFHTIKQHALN

For assay [10], the target named is Tyrosine-protein phosphatase non-receptor type 12 (Homo sapiens) (UniProt Q05209). Briefly: NVS_ENZ_hPTPN12: NovaScreen (NVS) Enzymatic Assay for human Protein Tyrosine Phosphatase Non-receptor Type 12 (PTPN12) (AID 2283204). The method in brief:
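Single-concentration duplicates (25 uM) preceded singleton concentration-response up to 50 uM for chemicals passing threshold. Cell-free recombinant PTPN12 activity was read 1.33 h after dosing via fluorescence after mobility-shift separation; loss of signal versus DMSO.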

Where “and” joins values, the source holds several entries; their conditions need not be identical. Identical values can stand only once. Results filed as inconclusive are left out. The source holds several records for some structures; these can differ, active in one and inactive in another. Calls of active or inactive are those of the source. The calls were made as follows: active = hit-call score of the fitted dose curve at least 0.9, where 1 is the maximum; inconclusive = response in the unintended direction; inactive = score below 0.9.

Chain of human Protein Tyrosine Phosphatase Non-receptor Type 1 (PTPN1), PTPN1 (gene 5770) (P18031 whole entry, looked up): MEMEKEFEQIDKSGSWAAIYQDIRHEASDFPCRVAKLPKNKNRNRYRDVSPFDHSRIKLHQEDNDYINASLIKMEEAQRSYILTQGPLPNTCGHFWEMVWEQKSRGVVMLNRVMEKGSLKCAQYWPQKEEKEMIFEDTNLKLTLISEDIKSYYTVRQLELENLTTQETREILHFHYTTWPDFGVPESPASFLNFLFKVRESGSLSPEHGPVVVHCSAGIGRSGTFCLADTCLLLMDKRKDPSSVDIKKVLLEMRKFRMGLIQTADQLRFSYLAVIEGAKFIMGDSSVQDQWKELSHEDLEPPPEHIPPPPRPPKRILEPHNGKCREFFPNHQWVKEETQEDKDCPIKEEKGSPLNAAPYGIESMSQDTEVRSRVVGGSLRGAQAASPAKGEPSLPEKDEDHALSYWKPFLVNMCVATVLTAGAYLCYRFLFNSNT
Chain of Tyrosine-protein phosphatase non-receptor type 14 (Homo sapiens) (Q15678 whole entry, looked up): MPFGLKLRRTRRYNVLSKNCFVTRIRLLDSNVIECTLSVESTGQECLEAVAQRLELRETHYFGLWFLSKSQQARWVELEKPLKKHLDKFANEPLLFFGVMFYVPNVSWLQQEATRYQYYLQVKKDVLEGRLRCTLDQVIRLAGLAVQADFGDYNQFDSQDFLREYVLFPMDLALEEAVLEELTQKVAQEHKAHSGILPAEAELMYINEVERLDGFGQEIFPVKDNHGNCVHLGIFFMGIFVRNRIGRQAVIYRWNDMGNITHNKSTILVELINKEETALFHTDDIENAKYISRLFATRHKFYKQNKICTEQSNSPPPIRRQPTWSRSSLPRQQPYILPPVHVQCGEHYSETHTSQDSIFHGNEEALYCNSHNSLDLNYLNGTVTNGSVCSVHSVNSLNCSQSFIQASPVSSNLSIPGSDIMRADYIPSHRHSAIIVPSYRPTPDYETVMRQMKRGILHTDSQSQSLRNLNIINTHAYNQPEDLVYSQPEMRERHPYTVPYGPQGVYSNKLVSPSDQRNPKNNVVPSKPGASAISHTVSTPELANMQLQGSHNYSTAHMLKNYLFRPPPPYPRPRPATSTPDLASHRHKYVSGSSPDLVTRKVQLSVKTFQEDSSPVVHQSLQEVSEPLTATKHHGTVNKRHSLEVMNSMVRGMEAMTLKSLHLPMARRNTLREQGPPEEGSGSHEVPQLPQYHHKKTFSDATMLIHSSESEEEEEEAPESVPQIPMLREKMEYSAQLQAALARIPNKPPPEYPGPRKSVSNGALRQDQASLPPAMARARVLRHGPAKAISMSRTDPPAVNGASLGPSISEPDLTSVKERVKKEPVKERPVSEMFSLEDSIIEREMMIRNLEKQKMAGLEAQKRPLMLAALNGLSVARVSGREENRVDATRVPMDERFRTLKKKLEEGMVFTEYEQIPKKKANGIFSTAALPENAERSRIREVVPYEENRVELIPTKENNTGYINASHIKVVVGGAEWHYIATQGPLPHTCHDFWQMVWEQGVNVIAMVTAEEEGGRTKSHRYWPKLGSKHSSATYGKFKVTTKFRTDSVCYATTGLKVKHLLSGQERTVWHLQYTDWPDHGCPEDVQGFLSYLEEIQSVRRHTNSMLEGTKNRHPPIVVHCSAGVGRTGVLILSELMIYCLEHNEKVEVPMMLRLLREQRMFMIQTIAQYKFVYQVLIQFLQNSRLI
Chain of Tyrosine-protein phosphatase non-receptor type 12 (Homo sapiens) (Q05209 whole entry, looked up): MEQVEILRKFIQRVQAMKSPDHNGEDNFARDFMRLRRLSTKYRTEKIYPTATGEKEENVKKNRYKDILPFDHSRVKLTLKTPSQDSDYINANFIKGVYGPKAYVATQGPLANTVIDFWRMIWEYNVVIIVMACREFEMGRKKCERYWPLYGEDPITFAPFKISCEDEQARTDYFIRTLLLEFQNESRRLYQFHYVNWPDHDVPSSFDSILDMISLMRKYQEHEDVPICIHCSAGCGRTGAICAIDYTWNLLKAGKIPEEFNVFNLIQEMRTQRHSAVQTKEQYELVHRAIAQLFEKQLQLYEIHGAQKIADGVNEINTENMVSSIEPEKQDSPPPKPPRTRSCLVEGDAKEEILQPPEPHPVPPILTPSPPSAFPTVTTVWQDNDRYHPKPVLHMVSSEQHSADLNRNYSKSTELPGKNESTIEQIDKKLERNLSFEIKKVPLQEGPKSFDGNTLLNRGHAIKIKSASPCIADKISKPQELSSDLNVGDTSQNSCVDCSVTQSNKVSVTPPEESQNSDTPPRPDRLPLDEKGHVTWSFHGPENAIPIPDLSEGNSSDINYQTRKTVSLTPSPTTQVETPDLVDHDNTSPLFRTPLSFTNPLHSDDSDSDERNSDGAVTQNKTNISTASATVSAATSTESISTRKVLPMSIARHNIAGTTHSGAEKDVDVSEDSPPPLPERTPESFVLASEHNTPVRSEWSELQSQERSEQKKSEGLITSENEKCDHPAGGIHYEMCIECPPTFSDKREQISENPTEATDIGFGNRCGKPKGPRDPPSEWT

As for `S=C1NCCN1`, the outcome in assay [1], in assay [2] and in assay [3] was inactive.
Consider `CCC(=O)Nc1ccc(Cl)c(Cl)c1`, for which the molecule was called inactive in assay [4].
`CCc1cccc(CC)c1N(COC)C(=O)CCl`: the result in [3] was inactive.
Regarding `CC(C)N(C(=O)SCC(Cl)=C(Cl)Cl)C(C)C`, the outcome in [5] was inactive.
For the molecule `C#CC(C)(C)NC(=O)c1cc(Cl)cc(Cl)c1`, the result in assay [6] and in [3] was inactive.
Regarding `CCOP(=S)(OCC)Oc1cc(C)nc(C(C)C)n1`, the outcome in assay [7] and in assay [3] was inactive.
Consider `C=C(C)[C@H]1Cc2c(ccc3c2O[C@@H]2COc4cc(OC)c(OC)cc4[C@@H]2C3=O)O1`, for which the result in [2] was inactive.
For `CCC(=NOC/C=C/Cl)C1=C(O)CC(C2CCOCC2)CC1=O` (stereo not given), the call in assay [2] and in assay [5] was inactive.
Broadly, the AC50 is the concentration at which the activity in the assay is half-maximal. Regarding `Nc1c(Cl)cc([N+](=O)[O-])cc1Cl`, the AC50 in [8] is 25 µM (active). The call in assay [3] was inactive.
On to `N#CSCSC#N`, for which the outcome in assay [5] was inactive.
In the case of `CCOP(=S)(OCC)SCCSCC`, the molecule was called inactive in [7].
Take `CNC(=O)ON=C(C)SC`: the call in assay [9] was inactive.
On to `CCOP(=O)(OCC)Oc1cc(C)nc(C(C)C)n1`, for which, in [7], the call was inactive.
Turning to `CC1(C(=O)Nc2ccc(O)c(Cl)c2Cl)CCCCC1`, the molecule was called inactive in [9].
Consider `CC[C@H](C)[C@H]1O[C@]2(C=C[C@@H]1C)C[C@@H]1C[C@@H](C/C=C(\C)[C@@H](O[C@H]3C[C@H](OC)[C@@H](O[C@H]4C[C@H](OC)[C@@H](NC)[C@H](C)O4)[C@H](C)O3)[C@@H](C)/C=C/C=C3\CO[C@@H]4[C@H](O)C(C)=C[C@@H](C(=O)O1)[C@]34O)O2`, for which the AC50 in assay [9] was 7.94 µM (active); in assay [4] it was 16.8 µM (active); in assay [6], 4.5 nM (active).
As to `CC(C)[C@H](C(=O)O[C@H](C#N)c1cccc(Oc2ccccc2)c1)c1ccc(Cl)cc1`, the result in assay [6] was inactive.
As to `CN(C)[C@@H]1C(=O)C(C(N)=O)=C(O)[C@@]2(O)C(=O)C3=C(O)c4c(O)cccc4[C@@](C)(O)[C@H]3[C@H](O)[C@@H]12`, the AC50 is 4.72 µM (active) and 4.22 µM (active) and 15.1 µM (active) in assay [9]; 23.1 µM (active) in assay [4]; 17.4 µM (active) in assay [7]; 23.1 µM (active) in [1]; 10.9 µM (active) and 2.67 µM (active) in assay [2]; 2.52 µM (active) and 1.53 µM (active) and 2.46 µM (active) in assay [6]. The AC50 in [10] was 3.91 µM (active) and 18.2 µM (active) and 1.8 µM (active); in assay [8], 2.9 µM (active); in assay [5], 26.3 µM (active); in assay [3], 20.1 µM (active). Further, the call in [9] was inactive.
On to `CCOP(=S)(OCC)OC(Cl)C(Cl)(Cl)Cl` (stereo not given), for which the call in [1] was inactive.
For the molecule `CC(C)=CC1C(C(=O)OCN2C(=O)C3=C(CCCC3)C2=O)C1(C)C` (stereo not given), the result in assay [9] was inactive.
For `CCCCSP(=O)(SCCCC)SCCCC`, the AC50 in assay [7] was 10.4 µM (active). In assay [10], the call was inactive.
On to `Cc1ccn2nc(S(=O)(=O)Nc3c(F)cccc3F)nc2n1`, for which the molecule was classed as inactive in assay [9].
As for `O=c1ccc(=O)[nH][nH]1`, in assay [5], the call was inactive.
On the same count and under the same terms, next, `O=C(O)c1cc(Oc2ccc(C(F)(F)F)cc2Cl)ccc1[N+](=O)[O-]`: “inactive”.
For the molecule `CCOC(=O)CC(SP(=O)(OC)OC)C(=O)OCC` (stereo not given), the call in [7] was inactive.
As to `CN1COCN(Cc2cnc(Cl)s2)C1=N[N+](=O)[O-]`, the outcome in assay [5] was inactive.
With `CCNc1nc(Cl)nc(NC(C)(C)C#N)n1`, the molecule was called inactive in assay [5].
In the case of `CNC(=O)Oc1cccc2c1OC(C)(C)O2`, the call in assay [2] and in assay [5] was inactive.
As to `Nc1nc(N)nc(NC2CC2)n1`, the molecule was classed as inactive in assay [5].
Take `CCCCOC(=O)c1ccccc1C(=O)O`: the call in assay [5] was inactive.
As for `CCOP(=S)(Oc1cnc(C(C)(C)C)nc1)OC(C)C` (stereo not given), the call in [4] was inactive.
For `CSC1=N[C@@](C)(c2ccccc2)C(=O)N1Nc1ccccc1`, the outcome in [5] was inactive.
Turning to `COc1cc(OC)nc(Sc2cccc(Cl)c2C(=O)O)n1`, in assay [10], the molecule was called inactive.
Consider `O=[N+]([O-])c1cc(C(F)(F)F)c(Cl)c([N+](=O)[O-])c1Nc1ncc(C(F)(F)F)cc1Cl`, for which the molecule was called inactive in assay [9] and in assay [7].
`CCCCN(CC)c1c([N+](=O)[O-])cc(C(F)(F)F)cc1[N+](=O)[O-]`: the molecule was called inactive in assay [7].

These data come from PubChem BioAssay (EPA / NIEHS).
